The source made the active and inactive calls.

This passage reports z-score and composite z-score results from PubChem BioAssay.

Assay [1] in a line: optical density shifts of acrAB sulA E. coli – strain DRC41, OD650, 48 h, E. coli filamentation inducer project, primary screen (AID 1152).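 Also: E. coli MC1000 strain DRC41 lacking acrAB efflux pump and sulA.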 Particulars: higher = more signal, called active from +8 up or from −8 down.
Assay [2] can be described thus: probe aLefty1 binding on compound microarray – biochemical, small-molecule microarray, 635/667 nm fluorescence, primary screen (AID 1153).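 Also: score merges spot fluorescence with signal-to-noise ratio from the scanned slide images.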 To be noted: higher = more signal.
Assay [3] in a line: plasmodial surface anion channel blockers, osmotic lysis – cell-based, P. falciparum Indochina, OD700, 1 h, primary screen (AID 1154). Particulars: P. falciparum Indochina infected RBC osmotic lysis, higher = more signal, called active from +8 up or from −8 down.
Assay [4] in a line: plasmodial surface anion channel blockers, osmotic lysis – cell-based, P. falciparum Indochina, OD700, 2 h, primary screen (AID 1155).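 Also: lysis reports solute entry through the parasite surface anion channel PSAC.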 To be noted: P. falciparum Indochina infected erythrocytes, higher = more signal, called active from +8 up or from −8 down.
Assay [5] can be described thus: changes in parasitized red cell lysis, either direction – P. falciparum Indochina, OD700, 3 h, PSAC antagonist project, primary screen (AID 1156). Particulars: P. falciparum-infected erythrocytes, osmotic lysis, higher = more signal, called active from +8 up or from −8 down.
The nature of assay [6]: plasmodial surface anion channel blockers, osmotic lysis – cell-based, P. falciparum Indochina, OD700, 18 h, primary screen (AID 1157). To be noted: P. falciparum Indochina infected erythrocytes, osmotic lysis OD700, 18 h; higher = more signal, called active from +8 up or from −8 down.
A short description of assay [7]: S6 kinase pathway phospho-S6 level changes – cell-based, A549, cytoblot, luminescence, serum-stimulated, primary screen (AID 1158).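 Also: serum-stimulated A549 lung adenocarcinoma cells; signal is phosphorylated S6 detected by cytoblot immunostaining with HRP secondary.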 To be noted: 5 h, higher = more signal.
For assay [8], the target named is NADPH oxidase 2 (Homo sapiens) (UniProt P04839). Kind of assay: compounds shifting NOX2 Amplex Red fluorescence – cell-based, HEK293-NOX2, PMA-stimulated, NOX inhibitor project, primary screen (AID 1159). Also: test concentration not given here. Particulars: 45 min, higher = more signal, called active from +8 up or from −8 down.
Sequence of NADPH oxidase 2 (Homo sapiens) (P04839 whole entry, looked up): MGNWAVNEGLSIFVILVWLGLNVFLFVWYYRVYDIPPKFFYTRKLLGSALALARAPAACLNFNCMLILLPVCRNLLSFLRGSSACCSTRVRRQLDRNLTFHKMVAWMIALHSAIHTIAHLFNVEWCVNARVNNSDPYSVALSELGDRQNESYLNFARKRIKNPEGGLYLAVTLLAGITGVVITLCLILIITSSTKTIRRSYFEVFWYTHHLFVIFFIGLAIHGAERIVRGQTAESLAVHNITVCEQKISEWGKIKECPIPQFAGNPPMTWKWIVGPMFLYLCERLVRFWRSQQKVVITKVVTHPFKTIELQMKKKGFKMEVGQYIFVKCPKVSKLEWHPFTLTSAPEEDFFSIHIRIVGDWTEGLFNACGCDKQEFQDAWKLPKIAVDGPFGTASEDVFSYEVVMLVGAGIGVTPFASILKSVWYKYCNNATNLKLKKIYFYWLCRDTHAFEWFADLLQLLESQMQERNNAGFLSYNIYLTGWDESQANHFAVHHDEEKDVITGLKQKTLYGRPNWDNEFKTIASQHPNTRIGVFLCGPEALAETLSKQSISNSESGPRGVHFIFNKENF
In assay [9] the target is NADPH oxidase 4 (Homo sapiens) (UniProt Q9NPH5). Kind of assay: compounds shifting NOX4 Amplex Red fluorescence – cell-based, HEK293-NOX4, tetracycline-induced, NOX inhibitor project, primary screen (AID 1160). Particulars: HEK293-NOX4, Amplex Red H2O2 fluorescence, 45 min; higher = more signal, called active from +8 up or from −8 down.
Sequence of NADPH oxidase 4 (Homo sapiens) (Q9NPH5 whole entry, looked up): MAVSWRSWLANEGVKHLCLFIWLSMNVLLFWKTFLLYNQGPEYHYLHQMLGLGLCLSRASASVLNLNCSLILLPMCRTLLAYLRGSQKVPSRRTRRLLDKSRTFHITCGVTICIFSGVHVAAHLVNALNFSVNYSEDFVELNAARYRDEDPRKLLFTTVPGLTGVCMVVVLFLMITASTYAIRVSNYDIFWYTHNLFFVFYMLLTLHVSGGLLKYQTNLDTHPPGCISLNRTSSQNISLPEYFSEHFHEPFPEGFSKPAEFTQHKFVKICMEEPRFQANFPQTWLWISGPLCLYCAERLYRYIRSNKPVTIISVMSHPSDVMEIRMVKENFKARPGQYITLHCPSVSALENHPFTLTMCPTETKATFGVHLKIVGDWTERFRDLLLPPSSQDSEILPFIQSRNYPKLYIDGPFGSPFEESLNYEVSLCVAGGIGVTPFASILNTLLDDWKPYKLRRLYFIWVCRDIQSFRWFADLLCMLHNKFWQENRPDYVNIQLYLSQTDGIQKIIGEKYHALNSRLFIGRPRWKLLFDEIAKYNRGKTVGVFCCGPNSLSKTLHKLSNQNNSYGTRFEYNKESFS
Assay [10] addresses NADPH oxidase 5 (Homo sapiens) (UniProt Q96PH1). Kind of assay: compounds shifting NOX5 Amplex Red fluorescence – cell-based, HEK293-NOX5, NOX inhibitor project, primary screen (AID 1161). To be noted: HEK293-NOX5, ionomycin, 45 min, higher = more signal.
Assay [11] in a line: compound effects on lung adenocarcinoma cell viability – A549, calcein-AM fluorescence, 48 h, basal, profiling panel (AID 1162). Also: test concentration not given here. To be noted: higher = more signal.
The nature of assay [12]: compound effects on differentiated 3T3-L1 adipocyte viability – cell-based, 3T3-L1 adipocytes, calcein-AM fluorescence, 48 h, basal, profiling panel (AID 1163). Also: test concentration not given here. To be noted: 3T3-L1 adipocytes viability, higher = more signal.
Assay [13] is described as follows: compound effects on hepatocellular carcinoma cell viability – HepG2, calcein-AM fluorescence, 48 h, basal, profiling panel (AID 1164). Also: test concentration not given here. To be noted: higher = more signal.
A short description of assay [14]: compound effects on multiple myeloma cell viability – MM1S, calcein-AM fluorescence, 48 h, basal, profiling panel (AID 1165).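 Also: viability of MM1S multiple myeloma cells under basal unstimulated conditions; test concentration not given here.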 Particulars: higher = more signal.
Assay [15] can be described thus: calcein-AM signal in unstimulated myeloma cells – cell-based, calcein-AM fluorescence, 48 h, PK04 Diversity Set, profiling panel (AID 1166).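 Also: cells grown under basal conditions without added stimulus; test concentration not given here.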 To be noted: RPMI8226 myeloma viability, higher = more signal.
A short description of assay [16]: JC-1 mitochondrial signal, unstimulated HepG2 cells – cell-based, JC-1 fluorescence, 24 h, 100 nL compound, profiling panel (AID 1167). Also: test concentration not given here. To be noted: HepG2 mitochondrial potential, higher = more signal.
Assay [17] can be described thus: JC-1 mitochondrial signal, unstimulated adipocytes – cell-based, JC-1 fluorescence, 3T3-L1 adipocytes, 24 h, 100 nL compound, profiling panel (AID 1168). Also: test concentration not given here. To be noted: JC-1 mitochondrial fluorescence, higher = more signal, called active from +8 up or from −8 down.
Assay [18] is described as follows: JC-1 mitochondrial signal, unstimulated myeloma cells – cell-based, JC-1 fluorescence, RPMI8226, 24 h, 100 nL compound, profiling panel (AID 1169). Also: test concentration not given here. Particulars: JC-1 mitochondrial potential fluorescence, higher = more signal.
The nature of assay [19]: JC-1 mitochondrial signal, unstimulated MM1S myeloma – cell-based, JC-1 fluorescence, 24 h, 100 nL compound, profiling panel (AID 1170). Also: test concentration not given here. To be noted: MM1S mitochondrial potential, higher = more signal.
The nature of assay [20]: resazurin metabolic signal in A549 cells – cell-based, resazurin fluorescence, 24 h, PK04 Diversity Set, profiling panel (AID 1171). Also: test concentration not given here. To be noted: A549 viability, higher = more signal, called active from +8 up or from −8 down.

Sequence of NADPH oxidase 5 (Homo sapiens) (Q96PH1 whole entry, looked up): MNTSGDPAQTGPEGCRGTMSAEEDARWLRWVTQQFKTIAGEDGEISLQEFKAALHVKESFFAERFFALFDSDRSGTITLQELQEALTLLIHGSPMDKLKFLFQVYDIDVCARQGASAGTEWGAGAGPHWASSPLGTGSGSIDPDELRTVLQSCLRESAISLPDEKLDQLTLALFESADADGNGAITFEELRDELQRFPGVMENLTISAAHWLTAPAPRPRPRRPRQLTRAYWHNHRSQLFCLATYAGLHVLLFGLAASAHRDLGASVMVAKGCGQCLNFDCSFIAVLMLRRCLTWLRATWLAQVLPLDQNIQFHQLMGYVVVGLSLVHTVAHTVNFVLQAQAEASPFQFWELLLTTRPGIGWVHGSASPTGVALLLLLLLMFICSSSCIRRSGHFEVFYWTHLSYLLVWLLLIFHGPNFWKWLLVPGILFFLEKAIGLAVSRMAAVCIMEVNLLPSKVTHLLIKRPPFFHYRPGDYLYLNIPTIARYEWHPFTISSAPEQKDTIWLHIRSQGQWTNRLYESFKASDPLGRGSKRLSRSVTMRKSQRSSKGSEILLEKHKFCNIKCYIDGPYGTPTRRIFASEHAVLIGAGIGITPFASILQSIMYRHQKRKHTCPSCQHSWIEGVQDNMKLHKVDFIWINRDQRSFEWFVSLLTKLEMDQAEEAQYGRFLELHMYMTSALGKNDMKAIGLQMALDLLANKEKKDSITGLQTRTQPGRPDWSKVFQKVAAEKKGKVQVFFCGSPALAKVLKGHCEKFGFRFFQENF

As to `CCOC(=O)[C@H](Cc1ccccc1)NC(=O)CCC1CC(OC(=O)NCCc2ccc(F)cc2)CC2(CCCC(COC(=O)NCc3ccccc3)O2)O1` (stereo not given in full), the z-score in assay [1] is -0.713 (inactive); in [3], -0.623 (inactive); in [4] it was -0.567 (inactive); in assay [5], -0.857 (inactive); in [6] it was -0.144 (inactive); in assay [7] it was 0.0765. Besides, the z-score in assay [8] was -0.0815 (inactive); in assay [9], 1.21 (inactive); in assay [10] it was 0.616; in [11], 0.199; in [12], -0.765; in assay [13], -0.12. The z-score was 0.399 in assay [14]; -0.816 in assay [15]; 0.968 in [16]; 0.509 (inactive) in assay [17]; -0.191 in [18]; -0.266 in assay [19]. Moreover, in [20], the z-score was 0.56 (inactive). Moreover, in [2], the composite z-score is -0.152.
For the compound `CO[C@@H]1COC(=O)CC=C[C@@H](C)[C@H](OC)COC(=O)[C@@H](C)COC(=O)CC=C[C@H]1C`, the z-score in assay [1] was 0.604 (inactive); in assay [3], -0.52 (inactive); in assay [4] it was 0.409 (inactive); in [5] it was -0.28 (inactive); in [6], 0.377 (inactive); in assay [7] it was -0.0303. In addition, the z-score in [8] was -0.387 (inactive); in assay [9] it was 0.195 (inactive); in assay [10] it was 0.479; in assay [11], 0.865; in assay [12] it was -0.159; in assay [13] it was 1.48. Moreover, the z-score in assay [14] was 0.397; in [15], -0.802; in assay [16] it was 1.11; in assay [17], -0.661 (inactive); in [18] it was 0.338; in assay [19], 0.253. In assay [20], the z-score is 0.134 (inactive). Further, the composite z-score in assay [2] was -0.145.
For the compound `CO[C@H]1COC(=O)CC=C[C@H](C)[C@@H](OC)COC(=O)[C@@H](C)COC(=O)CC=C[C@@H]1C`, the z-score in assay [1] was -0.513 (inactive); in [3], -0.435 (inactive); in [4], 0.106 (inactive); in assay [5], 0.033 (inactive); in [6], -0.213 (inactive); in assay [7] it was -0.0875. For the same compound, the z-score in assay [8] was -1.46 (inactive); in [9], 0.28 (inactive); in assay [10], 0.18; in assay [11], -0.0895; in [12], 1.19; in assay [13] it was 0.389. In addition, the z-score in assay [14] was 0.242; in assay [15], 0.21; in assay [16], 0.429; in assay [17], 0.673 (inactive); in [18] it was -0.296; in assay [19], 1.01. Also, the z-score in assay [20] is 0.455 (inactive). Moreover, the composite z-score in [2] is -0.193.
Turning to `CCOC(=O)[C@H](CC(C)C)NC(=O)CCC1CC(OC(=O)NCc2cccc3ccccc23)CC2(CCCC(COC(=O)NCCc3ccc(Cl)cc3)O2)O1` (stereo not given in full), the z-score in assay [1] was 0.692 (inactive); in [3], 3.31 (inactive); in [4] it was 0.0962 (inactive); in assay [5], -0.837 (inactive); in [6], -0.466 (inactive); in assay [7], 0.367. In addition, the z-score in [8] was 0.274 (inactive); in assay [9], 0.623 (inactive); in [10] it was 1.24; in assay [11], -0.539; in [12] it was -0.23; in assay [13], -0.0607. Besides, the z-score was -3.16 in assay [14]; 0.403 in assay [15]; 0.326 in assay [16]; 1.03 (inactive) in [17]; -0.436 in [18]; -1.86 in assay [19]. Besides, the z-score in [20] is 0.384 (inactive). Moreover, the composite z-score in assay [2] is -0.14.
Turning to `Cc1ccc(S(=O)(=O)N[C@H]2COC(=O)CC=C[C@H](C)[C@@H](NS(=O)(=O)c3ccc(C)cc3)COC(=O)CC=C[C@@H]2C)cc1`, the z-score in assay [1] is 0.373 (inactive); in [3] it was 0.334 (inactive); in assay [4], 0.283 (inactive); in assay [5] it was 0.654 (inactive); in assay [6], 0.441 (inactive); in assay [7], -1.01. Besides, the z-score in assay [8] was 0.152 (inactive); in [9] it was -1.92 (inactive); in assay [10] it was -1.01; in assay [11], -0.315; in assay [12], 0.352; in assay [13], -0.521. Further, the z-score is 0.248 in assay [14]; -0.11 in [15]; 0.477 in assay [16]; -0.0603 (inactive) in assay [17]; 0.822 in assay [18]; 0.507 in [19]. Moreover, in [20], the z-score was 0.694 (inactive). In addition, the composite z-score in [2] was -0.147.
Consider `CCOC(=O)[C@H](Cc1ccccc1)NC(=O)CCC1CC(OC(=O)NCc2cccc3ccccc23)CC2(CCCC(COC(=O)NCCC(C)C)O2)O1` (stereo not given in full), for which the z-score in assay [1] was 0.165 (inactive); in [3] it was 15.9 (active); in [4], 1.95 (inactive); in assay [5], -2.04 (inactive); in assay [6] it was -0.492 (inactive); in assay [7], 0.255. For the same compound, the z-score in assay [8] is 1.59 (inactive); in assay [9], 1.24 (inactive); in assay [10], 0.101; in [11], 0.509; in assay [12], -0.0617; in assay [13], -0.166. The z-score is 0.389 in [14]; 0.302 in assay [15]; -0.433 in assay [16]; -0.133 (inactive) in assay [17]; -0.758 in assay [18]; -0.121 in assay [19]. Also, the z-score in assay [20] is 1.32 (inactive). Also, in assay [2], the composite z-score was -0.0733.
As for `CC(C)(C)N1C(=O)[C@H]2[C@H]3[C@H](O)[C@H](O)CC(=O)[C@H]3CC[C@H]2C1=O`, the z-score in [1] was -0.714 (inactive); in [3], -0.0882 (inactive); in [4], 0.499 (inactive); in [5], -0.933 (inactive); in assay [6], 0.183 (inactive); in assay [7] it was 1.23. Besides, the z-score in assay [8] is 1.22 (inactive); in assay [9] it was -1.36 (inactive); in assay [10], 0.0957; in [11] it was -0.568; in [12], 0.372; in assay [13], 0.258. Besides, the z-score in [14] was -1; in assay [15], -0.27; in assay [16], 0.192; in assay [17], -0.445 (inactive); in [18] it was 0.651; in [19], -0.512. Further, the z-score in assay [20] was -0.644 (inactive). In assay [2], the composite z-score is -0.144.
Consider `CC(CCN1CCCCc2nc(C)c(C)cc21)=NO[C@@H](C)c1cn([C@H](CO)Cc2ccccc2)nn1`, for which the z-score in [1] is 0.72 (inactive); in assay [3], 2.04 (inactive); in assay [4] it was 0.32 (inactive); in assay [5], 0.729 (inactive); in [6], 0.367 (inactive); in assay [7] it was -0.11. For the same compound, the z-score in assay [8] was -2.09 (inactive); in [9] it was -0.106 (inactive); in assay [10] it was -0.199; in [11], 0.455; in assay [12] it was -0.374; in [13], 0.0163. In addition, the z-score was 0.313 in [14]; 0.307 in [15]; -1.33 in [16]; -0.151 (inactive) in assay [17]; 0.878 in [18]; -0.859 in [19]. Moreover, in [20], the z-score was -0.32 (inactive). In [2], this compound returned a composite z-score of 0.0618.
For the compound `COc1ccc(O[C@@H]2[C@H](O)CO[C@@H]2C=Cc2ccccc2)cc1`, the z-score was -1.74 (inactive) in assay [1]; 5.53 (inactive) in assay [3]; -0.0327 (inactive) in [4]; 1.23 (inactive) in assay [5]; -0.66 (inactive) in assay [6]; 1.49 in [7]. In addition, the z-score is 0.561 (inactive) in [8]; -0.92 (inactive) in [9]; -2.07 in [10]; 0.069 in assay [11]; 1.72 in assay [12]; -0.0757 in assay [13]. Also, the z-score is -2.82 in assay [14]; -1.1 in assay [15]; 1.11 in assay [16]; 0.6 (inactive) in assay [17]; 0.132 in assay [18]; 0.322 in [19]. The z-score in [20] is -0.548 (inactive). Also, in [2], the composite z-score amounted to 0.417.
